Screening results: PubChem BioAssay, several laboratories
HSF-1 act: increases HSF-1 driven luciferase reporter signal; NIH3T3-HGL HSF-1 luciferase reporter, MG132, 8 h; 100% = twice DMSO control signal; activation, % at 9 µM; 300,000 compounds, 1.7% hits;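 active = mean replicate activation of at least 50% with a set share of replicates each reaching 50%; inconclusive = only one of those two conditions met; inactive = mean below 50% and too few replicates reaching it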;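 also: 0% = median of the neutral control wells and 100% = twice that signal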
FXN GAA850 act: increases GAA850 frataxin promoter reporter activity; HEK293 lucGAA850 FXN promoter luciferase reporter, 24 h; percent of 10 µM SAHA response; activation, % at 6 µM; 360,000 compounds, 0.56% hits; AID 540364;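 active = activation above the average of all compounds screened plus 3 SD, cutoff fixed separately per campaign, cut at about 7.5% in these data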;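 also: 0% = DMSO wells and 100% = 10 µM SAHA wells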
AHR activator: human AHR activation | 320,000 compounds, 2.5% hits | AID 2796 | activation, % at 5 µM | AHR-responsive luciferase reporter cells, luminescence; in the data active = activation above about 47%;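 also: 0% = vehicle wells and 100% = reference agonist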
HSF1 inh: HSF1 inhibition; activity change, negative = inhibition, % at 7.5 µM (by protocol); AID 2098; 300,000 compounds, 0.77% hits; NIH3T3-HGL HSE-luciferase, MG132-induced, luminescence 8 h; active compounds read low;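 active = more than half of replicate wells show activity change below -50%, luminescence cut by over half; inconclusive = some wells, but at most half, below -50%; inactive = no replicate well below -50%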;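 also: luciferase reports HSF-1 transcriptional activity via heat shock element; 0% = median of DMSO wells and -100% = zero luminescence signal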
AHR act cf: human AHR activation, confirmation | shares compounds with AHR activator | AID 2845 | human cells, AHR-responsive luciferase reporter, luminescence | activation, % at 9 µM | 2,300 compounds, 87% hits; in the data active = activation above about 49%;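 also: HepG2 hepatoma cells carrying a DRE-driven firefly luciferase reporter; 0% = vehicle wells and 100% = reference agonist wells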
PXR act counter: activates human PXR in AHR activator counter-screen | cell-based PXR reporter, luciferase luminescence | activation, % at 11.6 µM | AID 434939 | 2,300 compounds, 88% hits | shares compounds with AHR activator; in the data active = activation above about 11%;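 also: human hepatoma DPX-2 cells expressing full-length human PXR; 0% = DMSO and 100% = reference agonist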
Target sequence (O75469 whole entry, looked up): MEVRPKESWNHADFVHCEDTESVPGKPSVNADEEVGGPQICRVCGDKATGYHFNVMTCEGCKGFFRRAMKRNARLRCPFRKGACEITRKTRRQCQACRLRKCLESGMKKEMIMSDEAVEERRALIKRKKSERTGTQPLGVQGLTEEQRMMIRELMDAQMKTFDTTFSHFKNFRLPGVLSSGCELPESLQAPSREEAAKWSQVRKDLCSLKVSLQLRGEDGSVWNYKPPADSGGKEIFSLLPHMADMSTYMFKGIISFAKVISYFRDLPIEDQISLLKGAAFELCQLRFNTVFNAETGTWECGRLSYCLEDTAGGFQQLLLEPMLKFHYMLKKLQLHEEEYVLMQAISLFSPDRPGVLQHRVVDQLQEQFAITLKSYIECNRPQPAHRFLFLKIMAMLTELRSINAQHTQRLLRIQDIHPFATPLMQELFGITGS
Numbers without * were called inactive. An excerpt weighted towards active compounds, which were near 4.6% of everything screened.

For Cc1ccc2nc(-c3cccnc3)oc2c1 the results were HSF-1 act 35, FXN GAA850 act 6, AHR activator 89*, HSF1 inh 20, AHR act cf 106* and PXR act counter 31*.
For Cc1cc(N2CCN(c3ccccc3)CC2)nc2ccccc12 the results were HSF-1 act 18, FXN GAA850 act 2, AHR activator 125*, HSF1 inh 10, AHR act cf 106* and PXR act counter 20*.
`COc1c(C(=O)Nc2nccs2)ccc2ccccc12` gave HSF-1 act 20, FXN GAA850 act 3, AHR activator 84*, HSF1 inh 13, AHR act cf 149* and PXR act counter 27*.
`CCC(CO)NCc1sccc1C` (stereo unspecified) gave HSF-1 act 3, FXN GAA850 act 0, AHR activator 0 and HSF1 inh -12.
For Cc1ccc(C)c(OCc2nc(-c3cccnc3)no2)c1 the results were HSF-1 act 12, FXN GAA850 act 1, AHR activator 3 and HSF1 inh 1.
Screening N=c1c(S(=O)(=O)c2ccccc2)cc2c(=O)n3ccccc3nc2n1Cc1ccco1 returned HSF-1 act 12, FXN GAA850 act 2, AHR activator -3 and HSF1 inh 27.
`COc1ccc(C(=O)Nc2ccc3ccccc3c2)c(OC)c1` gave HSF-1 act 37, FXN GAA850 act 5, AHR activator 85*, HSF1 inh 5, AHR act cf 96* and PXR act counter 9.
Screening CCOc1ccc(N=Cc2ccc3ccccc3c2)cc1 returned HSF-1 act -14, FXN GAA850 act -1, AHR activator 0 and HSF1 inh -11.
For CCOc1ccc(N=NC2C(=O)N(C(N)=S)N=C2C)cc1 (stereo unspecified) the results were HSF-1 act 30, FXN GAA850 act 2, AHR activator 118*, HSF1 inh 25, AHR act cf 124* and PXR act counter 22*.
CC(C)(C)c1nnc(NC(=O)c2cc(-c3ccccc3)nc3ccccc23)s1 was read as HSF-1 act 7, FXN GAA850 act 2, AHR activator 6 and HSF1 inh 3.
For O=C1COCC(=O)N1CCc1c[nH]c2ccccc12 the results were HSF-1 act 16, FXN GAA850 act 1, AHR activator 83*, HSF1 inh -1, AHR act cf 108* and PXR act counter 12*.
Screening Cc1ccc(CNC(=O)C2CCCN2C(=O)Nc2ccc(C)cc2)cc1 (stereo unspecified) returned HSF-1 act 2, FXN GAA850 act 2, AHR activator -2 and HSF1 inh -3.
`CCN1CCn2c3c(c4cc(Cl)ccc42)CCCC31` (stereo unspecified) gave HSF-1 act 5, FXN GAA850 act 2, AHR activator 118*, HSF1 inh 4, AHR act cf 62* and PXR act counter 48*.
For O=C(Nc1ccc(-c2nc3cccnc3s2)cc1)c1ccc(Cl)nc1 the results were HSF-1 act 15, FXN GAA850 act 4, AHR activator 86*, HSF1 inh -7, AHR act cf 5 and PXR act counter 11*.
For Cc1csc(-c2coc3cc(O)cc(C)c3c2=O)n1 the results were HSF-1 act 3, FXN GAA850 act 3, AHR activator 95*, HSF1 inh 17, AHR act cf 126* and PXR act counter 21*.
For Nc1c(C2=NCCO2)nnn1Cc1ccccc1 the results were HSF-1 act -9, FXN GAA850 act 0, AHR activator 1 and HSF1 inh -1.
For CC(=O)Nc1sc2c(c1C(N)=O)CCN(Cc1ccccc1)C2 the results were HSF-1 act 12, FXN GAA850 act 0, AHR activator 5 and HSF1 inh 3.
For Cc1ccc2c(c1)/C(=C/c1ccco1)C(=O)N2 the results were HSF-1 act 24, FXN GAA850 act 4, AHR activator 116*, HSF1 inh 6, AHR act cf 99* and PXR act counter 23*.
C=CCn1c(=O)c(C(=O)NC2CC2)c(O)c2cc(OC)c(OC)cc21 was read as HSF-1 act -6, FXN GAA850 act 1, AHR activator 102*, HSF1 inh -4, AHR act cf 44 and PXR act counter 30*.
O=C(NC1CCCCC1)C(c1ccc(O)cc1)N(C(=O)c1cnccn1)c1cccc(F)c1 (stereo unspecified) was read as HSF-1 act 11, FXN GAA850 act 0, AHR activator 1 and HSF1 inh 2.
`CCc1nc2c(OCc3ccc(OC(F)F)cc3)cccn2c1N(C)C(=O)c1ccco1` gave FXN GAA850 act -4.
Cc1ccccc1Nc1nc(N)nc(CSc2nc3ccccc3s2)n1 was read as HSF-1 act 39, FXN GAA850 act 4, AHR activator 39 and HSF1 inh 21.
For O=C(N/N=C/c1cccnc1)c1ccc(NC(=O)c2ccccc2Cl)cc1 the results were HSF-1 act 6, FXN GAA850 act 0, AHR activator 5 and HSF1 inh 3.
For S=C(Nc1ccccc1)Nc1nc2ccccc2n1CCOc1ccccc1 the results were HSF-1 act -1, FXN GAA850 act -1, AHR activator 19 and HSF1 inh -6.
`O=C(Nc1nc2ccc(Cl)cc2s1)C1CC1` gave HSF-1 act 40, FXN GAA850 act 4, AHR activator 114*, HSF1 inh 28, AHR act cf 77* and PXR act counter 19*.
Screening CN(C(=O)c1nn(C)c2c1CSc1ccccc1-2)c1ccc(F)cc1 returned HSF-1 act 7, FXN GAA850 act -1, AHR activator 105*, HSF1 inh -3, AHR act cf 47* and PXR act counter 64*.
CCCCOc1ccc(-c2nc(/C=N/c3nccs3)c(O)o2)cc1 was read as HSF-1 act inconclusive, FXN GAA850 act 1, AHR activator 1 and HSF1 inh 10.
`Cn1nc(-c2ccc(Cl)cc2)c2cc(C(=O)N3CCN(c4ccccc4)CC3)sc21` gave HSF-1 act 10, FXN GAA850 act 1, AHR activator 101*, HSF1 inh 9, AHR act cf 74* and PXR act counter 34*.
CCOc1ccccc1NC(=O)COC(=O)c1cccc(-c2ccc(OC(C)=O)cc2)c1 was read as HSF-1 act 6, FXN GAA850 act 2, AHR activator -2 and HSF1 inh -1.
O=C(c1ccc2ccccc2n1)N1CCN(c2ccccc2O)CC1 was read as HSF-1 act -2, FXN GAA850 act 3, AHR activator 92*, HSF1 inh 6, AHR act cf 107* and PXR act counter 40*.
N#Cc1ccc(C23OCCN2CCn2c3c3ccccc3[n+]2[O-])cc1 (stereo unspecified) was read as FXN GAA850 act -1, AHR activator 112*, AHR act cf 122* and PXR act counter 46*.
